Laboratory results taken from PubChem BioAssay (Tox21).
Results filed as inconclusive are left out. Activity calls are given as the source filed them. Unless noted, the call rests on the fitted dose curve.

Experiments:
[1] = Nuclear factor erythroid 2-related factor 2/antioxidant responsive element (Nrf2/ARE) small molecule agonists: qHTS cell viability counter screen in human keratinocytes (AID 1919968; active means well fitted curve in the direction sought with a large enough effect in the repeat runs; an effect the other way counts as inactive or inconclusive; further: nearly all actives have a fitted effect of over 55% in size; further: potency means the concentration at half of the fitted maximal effect)
Procedure, shortened: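 CellTiter-Fluor fluorescence, read 1 h after reagent, gave viability in the same wells as the ARE-luciferase assay. KeratinoSens cells (1,500/well) had 23 h compound exposure at 37 C/5% CO2 following 5 h plating.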

[2] = Nuclear factor erythroid 2-related factor 2/antioxidant responsive element (Nrf2/ARE) small molecule agonists: luciferase reporter gene qHTS assay in human keratinocytes (AID 1919969); further: nearly all actives have a fitted effect of over 35% in size; further: potency means the concentration at half of the fitted maximal effect
[3] = molecular target: KiSS-1 receptor (Homo sapiens) (UniProt Q969F8); test: Human kisspeptin (KISS1R) small molecule agonists, calcium flux assay in KISS1R-HEK293 cells (AID 1920064; active means well fitted curve in the direction sought with a large enough effect in the repeat runs; an effect the other way counts as inactive or inconclusive)
Sequence of KiSS-1 receptor (Homo sapiens) (Q969F8 whole entry, looked up): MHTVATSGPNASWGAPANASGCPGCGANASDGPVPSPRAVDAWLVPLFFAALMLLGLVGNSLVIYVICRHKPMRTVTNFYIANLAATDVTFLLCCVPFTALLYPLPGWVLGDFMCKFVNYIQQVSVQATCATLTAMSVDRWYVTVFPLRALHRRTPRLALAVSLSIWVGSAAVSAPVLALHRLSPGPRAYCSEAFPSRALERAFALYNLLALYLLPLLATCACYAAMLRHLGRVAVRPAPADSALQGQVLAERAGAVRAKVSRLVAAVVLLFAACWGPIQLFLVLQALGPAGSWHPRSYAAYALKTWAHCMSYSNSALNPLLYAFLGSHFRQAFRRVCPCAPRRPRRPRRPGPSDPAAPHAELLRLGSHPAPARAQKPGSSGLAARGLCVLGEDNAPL
Procedure, shortened: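 Agonist mode: intracellular calcium rise tracked at 1 s intervals over 3 min (480/540 nm) immediately after compound addition to dye-loaded KISS1R-HEK293 stable cells. Each compound tested at 15 concentrations in triplicate.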

[4] = G protein-coupled receptor (GPCR) small molecule agonists, calcium flux assay: HEK293 wild type cell line counter screen (AID 1920065)
Procedure, shortened: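 Calcium flux counter screen: compound added in agonist mode at 15 concentrations in triplicate to dye-loaded parental HEK293 cells. Fluorescence (480/540) read kinetically for 3 min; ATP served as positive control.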

[5] = p53 small molecule agonists, cell-based qHTS assay with human liver microsomes (AID 1963577)
Procedure, shortened: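 p53RE-bla reporter cells were pre-incubated 5 h at 37 C, then treated with compounds plus human liver microsomes (0.5 mg/mL final) and NADPH (0.5 mg/mL final) for 16 h at 37 C. Beta-lactamase activity was read by LiveBLAzer fluorescence after 2 h at room temperature.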

[6] = p53 small molecule agonists, cell-based qHTS assay with rat liver microsomes (AID 1963578)
Procedure, shortened: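 p53RE-bla cells were exposed to compounds together with rat liver microsomes (0.5 mg/mL final) and NADPH (0.5 mg/mL final) for 16 h at 37 C, then read by LiveBLAzer beta-lactamase fluorescence after 2 h at room temperature.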

[7] = p53 small molecule agonists, cell-based qHTS assay with human liver microsomes: qHTS cell viability counter screen (AID 1963579); further: nearly all actives have a fitted effect of over 45% in size
Procedure, shortened: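 p53RE-bla cells (4,000/well) were pre-incubated 5 h at 37 C, then given compounds in DMSO plus human liver microsomes (0.5 mg/mL final) and NADPH (0.5 mg/mL final) for 16 h at 37 C. Viability was read by CellTiter-Glo luminescence.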

[8] = p53 small molecule agonists, cell-based qHTS assay with rat liver microsomes: qHTS cell viability counter screen (AID 1963580); further: nearly all actives have a fitted effect of over 45% in size
Procedure, shortened: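 After the beta-lactamase ratio was read, CellTiter-Glo was added to the same wells and luminescence measured at 30 min; cells had been treated 16 h at 37 C with compounds, rat liver microsomes and NADPH (0.5 mg/mL final each).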

[9] = p53 small molecule agonists, cell-based qHTS assay: qHTS cell viability counter screen (AID 1963581); further: nearly all actives have a fitted effect of over 45% in size; further: potency means the concentration at half of the fitted maximal effect
Procedure, shortened: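 Counter screen read by CellTiter-Glo luminescence (ATP content, 30 min at room temperature), run in the same wells as the beta-lactamase reporter read. HCT-116 p53RE-bla cells saw compounds for 16 h at 37 C.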

[10] = molecular target: 5-hydroxytryptamine receptor 2A (Homo sapiens) (UniProt P28223); test: 5-hydroxytryptamine receptor 2A (HTR2A) small molecule agonists, cell-based qHTS assay (AID 1963587); further: nearly all actives have a fitted effect of over 30% in size
Sequence of 5-hydroxytryptamine receptor 2A (Homo sapiens) (P28223 whole entry, looked up): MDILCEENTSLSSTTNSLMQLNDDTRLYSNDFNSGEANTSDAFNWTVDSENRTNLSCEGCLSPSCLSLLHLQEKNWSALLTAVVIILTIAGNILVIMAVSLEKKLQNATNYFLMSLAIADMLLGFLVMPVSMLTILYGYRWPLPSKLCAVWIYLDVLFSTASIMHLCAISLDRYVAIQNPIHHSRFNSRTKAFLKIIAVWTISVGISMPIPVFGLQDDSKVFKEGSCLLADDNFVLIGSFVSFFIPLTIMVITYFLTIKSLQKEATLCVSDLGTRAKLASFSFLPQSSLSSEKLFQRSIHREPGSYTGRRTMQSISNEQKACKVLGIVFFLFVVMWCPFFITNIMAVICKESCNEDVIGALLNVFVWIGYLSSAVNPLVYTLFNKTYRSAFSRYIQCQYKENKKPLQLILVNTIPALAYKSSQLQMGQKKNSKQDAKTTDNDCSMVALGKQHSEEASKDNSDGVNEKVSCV
Procedure, shortened: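 CHO cells stably expressing human HTR2A, plated 18 h, loaded with calcium dye 1 h at 37 C. Agonist mode: compounds added and intracellular calcium fluorescence recorded kinetically for 2 min at 1 sec intervals.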

[11] = molecular target: Muscarinic acetylcholine receptor M1 (Homo sapiens) (UniProt P11229); test: Cholinergic receptor muscarinic 1 (CHRM1) small molecule agonists, cell-based qHTS assay (AID 1963589); further: nearly all actives have a fitted effect of over 35% in size
Sequence of Muscarinic acetylcholine receptor M1 (Homo sapiens) (P11229 whole entry, looked up): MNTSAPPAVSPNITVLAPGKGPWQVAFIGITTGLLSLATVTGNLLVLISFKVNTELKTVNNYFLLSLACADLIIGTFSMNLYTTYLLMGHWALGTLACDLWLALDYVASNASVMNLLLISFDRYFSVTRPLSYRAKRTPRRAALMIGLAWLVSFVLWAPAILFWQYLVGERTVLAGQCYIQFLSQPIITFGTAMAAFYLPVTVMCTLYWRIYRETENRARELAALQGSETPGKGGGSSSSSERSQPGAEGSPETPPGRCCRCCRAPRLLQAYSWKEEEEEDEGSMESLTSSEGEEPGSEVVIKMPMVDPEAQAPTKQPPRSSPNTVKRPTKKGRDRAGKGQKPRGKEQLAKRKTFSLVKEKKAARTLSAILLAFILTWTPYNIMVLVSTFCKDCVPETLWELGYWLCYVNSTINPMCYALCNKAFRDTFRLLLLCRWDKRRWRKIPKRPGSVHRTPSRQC
Procedure, shortened: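 Agonist-mode calcium-flux screen: compounds at 15 concentrations, three independent runs, were pin-transferred onto dye-loaded human CHRM1-CHO cells. Fluorescence was then recorded kinetically every second over minutes.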

[12] = cAMP Responsive Elements (CRE) small molecule agonists, cell-based qHTS assay (AID 1963590)
Procedure, shortened: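 Agonist mode: compound added to CRE-bla HEK 293T cells (2,000/well, 18 h after plating) for 3 h at 37 C/5% CO2. Reporter activity detected via FRET beta-lactamase substrate, 2 h room-temperature loading.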

[13] = cAMP Responsive Elements (CRE) small molecule antagonists, cell-based qHTS assay (AID 1963591; active means well fitted inhibition curve with a large enough effect in the signal ratio in the repeat runs, not every such curve was filed as active; the % refers to the signal ratio)
Procedure, shortened: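 Antagonist mode: compounds are added alongside the adenylyl cyclase activator NKH477 (0.25 uM final) to CRE-bla HEK293T cells for 3 h. LiveBLAzer FRET substrate, 2 h at room temperature, reports bla expression.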

[14] = molecular target: Beta-2 adrenergic receptor (Homo sapiens) (UniProt P07550); test: Adrenergic beta2 receptor (ADRB2) small molecule antagonists, cell-based qHTS assay (AID 1963592); further: nearly all actives have a fitted effect of over 50% in size; further: potency means the concentration at half of the fitted maximal effect
Sequence of Beta-2 adrenergic receptor (Homo sapiens) (P07550 whole entry, looked up): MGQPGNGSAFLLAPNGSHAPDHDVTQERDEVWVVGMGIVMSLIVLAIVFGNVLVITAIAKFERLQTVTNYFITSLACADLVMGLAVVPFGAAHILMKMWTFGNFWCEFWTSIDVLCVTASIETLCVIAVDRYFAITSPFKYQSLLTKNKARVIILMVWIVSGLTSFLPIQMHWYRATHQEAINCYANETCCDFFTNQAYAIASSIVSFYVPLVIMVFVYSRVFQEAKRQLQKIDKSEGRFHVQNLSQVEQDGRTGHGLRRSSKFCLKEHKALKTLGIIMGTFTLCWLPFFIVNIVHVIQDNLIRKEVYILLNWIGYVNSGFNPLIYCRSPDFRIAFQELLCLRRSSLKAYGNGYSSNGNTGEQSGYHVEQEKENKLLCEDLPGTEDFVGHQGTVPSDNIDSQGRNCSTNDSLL
Procedure, shortened: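 Assay format: CHO-ADRB2 cells, 18-20hr seeding at 37C/5% CO2, then compound plus 1nM isoproterenol agonist mix for 0.5hr RT. Homogeneous time-resolved fluorescence cAMP detection after 1hr, expressed as 665/615 nm ratio.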

[15] = molecular target: D(2) dopamine receptor (Homo sapiens) (UniProt P14416); test: Dopamine D2 receptor (DRD2) small molecule agonists, cell-based qHTS assay (AID 1963594); further: nearly all actives have a fitted effect of over 35% in size
Sequence of D(2) dopamine receptor (Homo sapiens) (P14416 whole entry, looked up): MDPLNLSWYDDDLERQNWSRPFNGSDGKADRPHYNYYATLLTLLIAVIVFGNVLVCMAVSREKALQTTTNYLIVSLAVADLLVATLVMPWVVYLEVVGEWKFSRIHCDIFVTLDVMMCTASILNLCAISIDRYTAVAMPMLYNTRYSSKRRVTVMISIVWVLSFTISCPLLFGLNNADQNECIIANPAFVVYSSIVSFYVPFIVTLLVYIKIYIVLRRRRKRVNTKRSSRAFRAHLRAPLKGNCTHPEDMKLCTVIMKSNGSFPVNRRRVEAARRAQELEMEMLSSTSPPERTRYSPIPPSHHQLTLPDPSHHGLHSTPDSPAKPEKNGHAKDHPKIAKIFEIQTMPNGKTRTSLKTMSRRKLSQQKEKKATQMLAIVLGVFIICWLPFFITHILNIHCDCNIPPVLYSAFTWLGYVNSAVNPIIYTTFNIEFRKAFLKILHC
Procedure, shortened: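 HEK293 cells stably expressing human DRD2, pre-treated with PDE inhibitor Ro20-1724 (0.1 mM final) and compound 10 min at room temperature, then stimulated with NKH477 (200nM […]) for 30 min. cAMP read by HTRF (665/620 nm).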

[16] = molecular target: D(2) dopamine receptor (Homo sapiens) (UniProt P14416); test: Dopamine D2 receptor (DRD2) small molecule antagonists, cell-based qHTS assay (AID 1963595; active means well fitted inhibition curve with a large enough effect in the signal ratio in the repeat runs, with a control signal flat; the % refers to the signal ratio; further: potency means the concentration at half of the fitted maximal effect)
Procedure, shortened: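 HTRF cAMP read-out at 665 and 620 nm emission (340 nm excitation). Antagonist mode: compounds were tested against 12 nM quinpirole in DRD2-HEK293 cells, with 200 nM NKH477 raising cAMP and 0.1 mM Ro20-1724 blocking its breakdown.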

[17] = p53 small molecule agonists, cell-based qHTS assay (AID 1963582; active means well fitted activation curve with a large enough effect in the signal ratio in the repeat runs, not every such curve was filed as active; the % refers to the signal ratio)
Procedure, shortened: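 Read-out is beta-lactamase FRET fluorescence after 2 h at room temperature with LiveBLAzer B/G substrate. p53 response element-bla cells were treated 16 h at 37 C with compounds in DMSO, added 5 h after seeding.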

[18] = molecular target: 5-hydroxytryptamine receptor 2A (Homo sapiens) (UniProt P28223); test: 5-hydroxytryptamine receptor 2A (HTR2A) small molecule antagonists, cell-based qHTS assay (AID 1963586); further: nearly all actives have a fitted effect of over 45% in size
Procedure, shortened: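 CHO cells stably expressing human HTR2A were plated for 18 h at 37 C, then loaded with calcium dye for 1 h. Compounds were preincubated 5 min at room temperature before DOI (4 nM solution) was added. Kinetic fluorescence was read for 3 min.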

[19] = molecular target: Muscarinic acetylcholine receptor M1 (Homo sapiens) (UniProt P11229); test: Cholinergic receptor muscarinic 1 (CHRM1) small molecule antagonists, cell-based qHTS assay (AID 1963588); further: nearly all actives have a fitted effect of over 40% in size
Procedure, shortened: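 Compounds were tested at 15 concentrations in three independent runs. Dye-loaded CHRM1-CHO cells were exposed 5 min at room temperature before stimulation by acetylcholine added at 50nM. Intracellular calcium was read kinetically on FDSS for 3 min.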

[20] = molecular target: Beta-2 adrenergic receptor (Homo sapiens) (UniProt P07550); test: Adrenergic beta2 receptor (ADRB2) small molecule agonists, cell-based qHTS assay (AID 1963593);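 further: CHO cells stably overexpressing human ADRB2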
Procedure, shortened: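 CHO cells stably over-expressing ADRB2 were plated overnight at 37C, then dosed with compounds plus a stimulation mix containing 100uM IBMX and 25uM Ro-20-1724 for 0.5hr at room temperature. cAMP was measured by HTRF competition, 1hr.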

Measured: Potency

Cc1c(N)cccc1[N+](=O)[O-]
active: [2] 27.8 µM
not listed: [17] | [18] | [19] | [20]
inactive: all other assays above

OC1(c2ccc(Cl)c(C(F)(F)F)c2)CCN(CCCC(c2ccc(F)cc2)c2ccc(F)cc2)CC1
active: [1] 6.68 µM | [9] 11.2 µM | [14] 26.6 µM | [16] 0.119 µM
not listed: [12] | [13] | [17] | [18] | [19] | [20]
inactive: all other assays above

CCNC(=O)C1CC(C)CCC1C(C)C (stereo unspecified)
not listed: [13] | [20]
inactive: all other assays above

C=CCOC(=O)/C=C\C(=O)OCC=C
active: [2] 24.8 µM
not listed: [10] | [12] | [13] | [20]
inactive: all other assays above

CN(C)CCCSc1ccccc1NC(=O)/C=C/c1ccccc1
not listed: [10] | [16] | [18]
inactive: all other assays above

CN1CCN(CCCN2c3ccccc3Sc3ccc(Cl)cc32)CC1
inactive: [1] | [2] | [3] | [4] | [5] | [6] | [7] | [8] | [9] | [20] | [15]

O=C(O)c1ccc(Cl)c(Cl)c1
not listed: [9] | [12] | [20]
inactive: all other assays above

CCCCCC[C@@H](O)C/C=C\CCCCCCCC(=O)OCC(O)CO (stereo partly specified)
not listed: [12] | [13] | [19] | [20]
inactive: all other assays above

CC(=O)OC(C)(C)Cc1ccccc1
not listed: [16] | [17] | [20]
inactive: all other assays above

Cc1c(C(=O)NCCO)[n+](=O)c2ccccc2n1[O-]
not listed: [10] | [11] | [20]
inactive: all other assays above

O=C(O)c1cc(Cl)cc([N+](=O)[O-])c1Cl
not listed: [12]
inactive: all other assays above

CN(C)CCN1C(=O)c2ccccc2N(C)c2ccccc21
not listed: [9] | [18] | [19] | [20]
inactive: all other assays above

CC1(C)[C@H]2CC[C@]1(C)C(=O)C2
active: [2] 68.6 µM
inactive: [1] | [5] | [6] | [7] | [13] | [14] | [20] | [15] | [16]

Cc1oc(=O)oc1COC(=O)[C@@H]1N2C(=O)[C@@H](NC(=O)[C@H](N)c3ccccc3)[C@H]2SC1(C)C
not listed: [20]
inactive: all other assays above

CNCc1ccccc1
not listed: [9] | [12]
inactive: all other assays above
